# Laboratory results reported in PubChem BioAssay (NCI).
# Compounds without any hit were thinned out: in the full panel of roughly 83,000, 20% have a hit.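 Note: values are percent growth. 100 is the growth of untreated cells, values between 100 and 0 indicate rising inhibition; between -100 and 0 indicates cell death.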 A number with no mark means an inactive call. Calls of active or inactive are those of the source. The calls were made as follows: active = growth percent below 10; inactive = the rest.
# Legend:
# Test in all cases: NCI-60 one-dose screen, 48 h (100 = growth as untreated, 0 = no growth, -100 = all killed)
# Details in all cases: 10 µM unless noted
# DU-145 prostate = tested on: DU-145 prostate
# K-562 leukemia = tested on: K-562 leukemia
# MALME-3M melanoma = tested on: MALME-3M melanoma
# MDA-MB-231 breast = tested on: MDA-MB-231 breast
# RXF 393 renal = tested on: RXF 393 renal
# SF-268 CNS = tested on: SF-268 CNS
# SF-295 CNS = tested on: SF-295 CNS
# SF-539 CNS = tested on: SF-539 CNS
# UACC-257 melanoma = tested on: UACC-257 melanoma
# M14 melanoma = tested on: M14 melanoma
Compound,growth (DU-145 prostate),growth (K-562 leukemia),growth (MALME-3M melanoma),growth (MDA-MB-231 breast),growth (RXF 393 renal),growth (SF-268 CNS),growth (SF-295 CNS),growth (SF-539 CNS),growth (UACC-257 melanoma),growth (M14 melanoma)
COC(=O)C1=CCC(n2cnc3c(N)ncnc32)O1 (stereo not given),113%,91.8%,108%,98.5%,-7.73% (active),121%,113%,98%,105%,105%
CC1c2ccccc2-c2ccccc2N1C (stereo not given),110%,88.3%,99.4%,97.4%,116%,105%,109%,50.2%,114%,106%
COc1ccc(-c2cc(-c3nnc(SCC(=O)Nc4ccc(C(C)=O)cc4)n3-c3ccccc3)c3ccccc3n2)cc1OC,110%,110%,97.2%,105%,115%,89.9%,98.7%,97.4%,87.1%,93.7%
Cc1cc(=O)[nH]c(/C(=N/Nc2ccccc2)C(=O)c2ccc(Cl)cc2)n1,105%,52.7%,114%,102%,28.5%,117%,75.7%,92.3%,103%,97.1%
O=C(Nc1nc2c(C(F)(F)F)cccc2s1)c1cc(Cl)ccc1O,23%,5.1% (active),-24.8% (active),-13.2% (active),-5.36% (active),21.2%,-21.2% (active),15%,-23.7% (active),8.01% (active)
NC(=O)NC1(C(=O)O)CCCC1,118%,99.9%,114%,109%,125%,106%,116%,102%,101%,113%
C[C@H]1c2cccc(O)c2C(O)=C2C(=O)[C@]3(O)C(O)=C(C(N)=O)C(=O)[C@@H](N(C)C)[C@@H]3[C@@H](O)[C@@H]21,47.7%,37.9%,27.8%,74.6%,58.3%,28.2%,19.2%,25.6%,57.7%,32.1%
O=C(CNC(=O)c1cccc2ccccc12)Nc1ccccc1Oc1cccc(O)c1,17.1% [5 µM],9.03% [5 µM] (active),63.6% [5 µM],48.9% [5 µM],-19% [5 µM] (active),49.9% [5 µM],3.33% [5 µM] (active),-18.4% [5 µM] (active),45% [5 µM],-8.22% [5 µM] (active)
C[C@H](C(=O)N[C@@H](Cc1ccc(-c2ccccc2)cc1)C(=O)NC1CC(C)(C)N(C)C(C)(C)C1)c1ccc(-c2ccccc2)c(F)c1,-83.1% (active),-56.9% (active),-71.5% (active),-68.5% (active),-73.2% (active),-70.9% (active),-66% (active),-79.5% (active),-66.2% (active),-82.6% (active)
Cc1[nH]ccc2cc3nc4ccccc4c3cc12,34.4%,12.1%,29.8%,26.3%,17.5%,40%,20.1%,34%,39.9%,38%
CC1CN(CC(O)c2ccc(Br)cc2)CCO1 (stereo not given),114%,96.9%,116%,123%,124%,99.9%,112%,106%,105%,104%
CCOC(=O)CCN(c1c(Cl)ssc1=O)C(C)C,100%,106%,111%,104%,87.8%,113%,119%,97.7%,95.5%,84.7%
CS(=O)(=O)N1CCN(Cc2cc3nc(-c4cccc5[nH]ncc45)nc(N4CCOCC4)c3s2)CC1 (tested in a mixture with another compound),21.3%,58.5%,-15.2% (active),42.9%,-34.2% (active),31.4%,1.83% (active),3.67% (active),20%,25%
COP(=O)(OC)C(c1ccccc1)(c1ccccc1)c1ccccc1,112%,80.7%,103%,90.2%,36.9%,120%,60%,95.9%,82.1%,98.7%
c1ccc(-c2n(Cc3ccc4ccccc4c3)cc[n+]2Cc2ccc3ccccc3c2)cc1,4.64% (active),-36.7% (active),-67.8% (active),-82.7% (active),-84.7% (active),-58.2% (active),-51% (active),-34.7% (active),-57.1% (active),-60.5% (active)
CCOc1cc(/C=C/C(=O)CC(=O)/C=C/c2ccc(OC(=O)CNCCN(CC)CC)c(OCC)c2)ccc1OC(=O)CNCCN(CC)CC,-44.3% (active),-10.8% (active),-39.9% (active),5.09% (active),-79.4% (active),3.21% (active),-18.4% (active),-58.1% (active),23.6%,-14.5% (active)
O=C1NC(=O)/C(=C/c2ccc(Cl)cc2Cl)N1,117%,104%,100%,110%,120%,103%,114%,103%,108%,121%
Nc1nc(NC2CC2)c2ncn(C3C=CC(CO)C3)c2n1 (stereo not given),126%,84.2%,105%,98.5%,-4.67% (active),126%,106%,118%,100%,116%
O=C(/C=C/c1ccc(C(F)(F)F)cc1)c1ccc(Nc2nc(NCCO)nc(NCCO)n2)cc1,52.9%,11.7%,66.2%,71%,74.2%,54%,44.6%,29.3%,80.8%,65.4%
O=C(CSc1ncc(-c2ccccc2)n1-c1ccccc1)Nc1ccc(-c2nc3ccccc3s2)cc1,68.4%,70.7%,17%,95.4%,93.2%,54.3%,96.4%,59.8%,48.8%,72.8%
Cc1cc(=O)oc2cc(OCCn3c(C)nn(-c4ccc(Cl)cc4)c3=O)ccc12,21.6%,16.3%,32.9%,47.5%,37.4%,50.3%,14%,29.5%,22.5%,14.7%
O=C(CSc1nnc(-c2cc(-c3ccccc3)nc3ccccc23)o1)c1ccc(Br)cc1,106%,91%,97.3%,95.4%,108%,93.8%,107%,99.6%,111%,101%
CC(C)Sc1nc(Cl)c(C#N)c(-c2ccc(F)cc2)n1,113%,16.2%,100%,111%,116%,106%,108%,96.5%,118%,94.5%
CCN1CC2=C(Nc3nc(SC)[nH]c(=O)c3C2c2cc(OC)c(OC)c(OC)c2)/C(=C/c2cc(OC)c(OC)c(OC)c2)C1 (stereo not given),112%,90.9%,112%,104%,106%,110%,100%,104%,97%,114%
O=C(CC(C(=O)c1ccccc1)N1CCN(Cc2ccccc2)CC1)c1ccccc1 (stereo not given),86.2%,19.5%,110%,96%,95%,106%,109%,93.8%,93.7%,77.9%
CC1C(=O)NC2=Nc3ccccc3C(=O)NN21 (stereo not given),119%,101%,104%,90.4%,116%,113%,105%,103%,114%,102%
